# Where “and” joins values, the source holds several entries; their conditions need not be identical. Equal entries are not always repeated. Inconclusive results are not listed. Entries that show only a call come without a potency. Values without a mark were called inactive. Calls of active or inactive are those of the source. Calls follow the shape of the dose curve; as a rule, active = well fitted curve in the direction sought with a large enough effect; inconclusive = small, poorly fitted or top-dose-only effect, or another doubt; inactive = no such curve, though single readings can be large; an effect the other way counts as inactive or inconclusive.
# Experiments:
# [1] = target: Cytochrome P450 3A7 (Homo sapiens) (UniProt P24462); test: Cytochrome P450 family 3 subfamily A member 7 (CYP3A7) small molecule antagonists: luciferase biochemical qHTS assay (AID 1963596); also: nearly all actives have a fitted effect of over 40% in size
# Outline: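 Compounds were screened in qHTS format for interference with CYP3A7 turnover of a proluciferin substrate. Reactions ran 1 h at room temperature after NADPH regeneration solution was added, then luciferin product was detected by luminescence.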
# [2] = Viability qHTS for spleen associated tyrosine kinase inhibitor (SYKi) naive MV4-11 cells (AID 1963823); also: nearly all actives have a fitted effect of over 40% in size; also: potency is read from the fitted curve at half-maximal effect
# Outline: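 Compounds were dispensed acoustically onto plates, MV4-11 cells (SYKi-naive) added at 500 per well, and plates incubated 72 hr at 37 C. CellTiter-Glo was added and luminescence measured after 10 min.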
# [3] = Cellular viability qHTS for adrenocortical cancer (ACC) cell line SW-13 (AID 1963989); settings: SW-13 ACC cells viability, CellTiter-Glo, 48 h; activity (max response): stronger effect = lower value; also: nearly all actives have a fitted effect of over 65% in size; also: potency is read from the fitted curve at half-maximal effect;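 as to activity (max response): cells grown in serum-free medium with ITS supplement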
# Outline: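 48 h treatment, SW-13 in ITS/DMEM serum-free; doses up to 46 uM; readout CellTiter-Glo luminescence; curve fit four-parameter logistic.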
# [4] = Cellular viability qHTS for adrenocortical cancer (ACC) cell line NCI-H295R (AID 1963990); also: nearly all actives have a fitted effect of over 60% in size; also: potency is read from the fitted curve at half-maximal effect
# Outline: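 Compound titrations (up to 46 uM final) are applied to NCI-H295R cultures for 48 h at 37C. Viable cell number is estimated by CellTiter-Glo signal, normalised to DMSO and doxorubicin controls.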
# [5] = Quantitative highthroughput screen to assess conditional lethalithy of NOMO1 cells grown in RPMI1640 with untreated serum (RPMI+s) (AID 1963876); also: nearly all actives have a fitted effect of over 35% in size; also: potency is read from the fitted curve at half-maximal effect
# Outline: (§1)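 Each medium arm—HPLM with 10% dialyzed FBS, or RPMI1640 with 5 mM glucose and 10% untreated or dialyzed FBS—was screened against an 11-point, 3-fold compound titration for 48 h at 37 °C, with CellTiter-Glo luminescence as endpoint.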
# [6] = Quantitative highthroughput screen to assess conditional lethalithy of NOMO1 cells grown in RPMI1640 with dialyzed fetal bovine serum (RPMI+ds) (AID 1963877); also: nearly all actives have a fitted effect of over 30% in size; also: potency is read from the fitted curve at half-maximal effect; as to Viability: series mostly up to about 46 µM
# Outline: as §1
# [7] = Quantitative highthroughput screen to assess conditional lethalithy of NOMO1 cells grown in Human Plasma-Like Medium with dialyzed fetal bovine serum (HPLM+ds) (AID 1963878); also: nearly all actives have a fitted effect of over 35% in size; also: potency is read from the fitted curve at half-maximal effect
# Outline: as §1
# [8] = Quantitative highthroughput screen to assess conditional lethalithy of P12 Ichikawa cells grown in RPMI1640 with untreated serum (RPMI+s) (AID 1963881); settings: Potency: viability; also: nearly all actives have a fitted effect of over 35% in size; also: potency is read from the fitted curve at half-maximal effect; as to Viability: series mostly up to about 46 µM
# Outline: as §1
# [9] = Quantitative highthroughput screen to assess conditional lethalithy of SEM cells grown in Human Plasma-Like Medium with dialyzed fetal bovine serum (HPLM+ds) (AID 1963882); also: nearly all actives have a fitted effect of over 35% in size; also: potency is read from the fitted curve at half-maximal effect; as to Viability: series mostly up to about 46 µM
# Outline: as §1
# [10] = Quantitative highthroughput screen to assess conditional lethalithy of SEM cells grown in RPMI1640 with dialyzed fetal bovine serum (RPMI+ds) (AID 1963884); also: nearly all actives have a fitted effect of over 35% in size; also: potency is read from the fitted curve at half-maximal effect; as to Viability: series mostly up to about 46 µM
# Outline: as §1
# [11] = Quantitative highthroughput screen to assess conditional lethalithy of P12 Ichikawa cells grown in RPMI1640 with dialyzed fetal bovine serum (RPMI+ds) (AID 1963880); settings: Potency: P12-Ichikawa viability; also: nearly all actives have a fitted effect of over 35% in size
# Outline: as §1
# [12] = Quantitative highthroughput screen to assess conditional lethalithy of SEM cells grown in RPMI1640 with unreated serum (RPMI+s) (AID 1963883); also: nearly all actives have a fitted effect of over 35% in size; also: potency is read from the fitted curve at half-maximal effect
# Outline: as §1
# [13] = Quantitative highthroughput screen to assess conditional lethalithy of P12 Ichikawa cells grown in Human Plasma-Like Medium with dialyzed fetal bovine serum (HPLM+ds) (AID 1963879); settings: Potency: viability; also: nearly all actives have a fitted effect of over 35% in size; also: potency is read from the fitted curve at half-maximal effect; as to Viability: series mostly up to about 46 µM
# Outline: as §1
# Cytochrome P450 3A7 (Homo sapiens), sequence (P24462 whole entry, looked up): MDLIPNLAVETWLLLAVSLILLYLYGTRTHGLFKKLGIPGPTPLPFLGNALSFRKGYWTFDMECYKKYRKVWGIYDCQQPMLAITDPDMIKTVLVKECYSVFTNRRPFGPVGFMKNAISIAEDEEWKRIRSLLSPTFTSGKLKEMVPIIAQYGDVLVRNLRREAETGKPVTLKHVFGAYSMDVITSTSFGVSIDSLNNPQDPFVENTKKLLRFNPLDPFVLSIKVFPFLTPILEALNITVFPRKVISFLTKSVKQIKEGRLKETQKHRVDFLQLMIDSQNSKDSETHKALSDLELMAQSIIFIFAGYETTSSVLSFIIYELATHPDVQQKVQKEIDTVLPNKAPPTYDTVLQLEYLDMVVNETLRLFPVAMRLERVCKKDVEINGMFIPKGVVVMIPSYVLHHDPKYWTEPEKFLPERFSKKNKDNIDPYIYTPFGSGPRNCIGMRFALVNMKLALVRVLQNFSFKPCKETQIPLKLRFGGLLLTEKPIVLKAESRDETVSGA
smiles,measurement,setting,value
COc1cc(OC)nc(O[C@H](C(=O)O)C(OC)(c2ccccc2)c2ccccc2)n1,Potency,[1],inactive
same,Potency,[2],inactive
same,activity (max response),[3],12.1%
same,Potency,[4],inactive
CCN1CCc2nc(N)oc2CC1,Potency,[1],inactive
same,Potency,[2],inactive
same,activity (max response),[3],7.47%
C[C@]12CCC(=O)C=C1CC[C@@H]1[C@@H]2[C@@H](O)C[C@@]2(C)[C@H]1CC[C@]2(O)C(=O)CO,Potency,[1],inactive
same,Potency,[2],inactive
same,activity (max response),[3],8.55% and 7.07%
same,Potency,[4],inactive
NC(CO)(CO)CO,Potency,[1],inactive
same,Potency,[2],inactive
same,activity (max response),[3],12.7%
same,Potency,[4],inactive
CC1CN(c2cc3c(cc2F)c(=O)c(C(=O)O)cn3-c2ccc(F)cc2F)CCN1 (stereo not given),"activity change, negative = inhibition",[1],17% [at 4.83 µM]
same,viability (% of control),[2],91.3% [at 4.97 µM]
same,activity (max response),[3],-5.86%
same,"activity change, negative = viability loss",[4],1.32% [at 3.81 µM]
O=C(O)c1ccccn1,Potency,[1],inactive
same,Potency,[2],inactive
same,activity (max response),[3],1.31%
same,Potency,[4],inactive
Nc1cccc2c1CN(C1CCC(=O)NC1=O)C2=O (stereo not given),Potency,[1],inactive
same,Potency,[2],4.22 µM (active)
same,Potency,[5],inactive
same,Potency,[6],inactive
same,Potency,[7],inactive
same,Potency,[8],inactive
same,Potency,[9],inactive
same,Potency,[10],inactive
same,activity (max response),[3],-7.43%
same,Potency,[4],inactive
CC(C)(C)NC[C@H](O)COc1cccc2c1CCCC2=O,Potency,[1],inactive
same,Potency,[2],11.9 µM (active)
same,activity (max response),[3],-13.3%
same,Potency,[4],inactive
CN1C[C@@H]2C[C@H]1CN2c1cc2c(cc1F)c(=O)c(C(=O)O)cn2C1CC1,Potency,[1],inactive
same,Potency,[2],inactive
same,activity (max response),[3],-2.55%
same,Potency,[4],inactive
OC(CN1CCC(Cc2ccc(F)cc2)CC1)c1ccc(Cl)cc1 (stereo not given),Potency,[1],inactive
same,Potency,[2],5.31 µM (active)
same,Potency,[5],inactive
same,Potency,[6],inactive
same,Potency,[7],inactive
same,Potency,[11],inactive
same,Potency,[8],inactive
same,Potency,[9],inactive
same,Potency,[12],inactive
same,Potency,[10],inactive
same,activity (max response),[3],-8.69%
same,Potency,[4],inactive
NS(=O)(=O)c1cc(C(=O)O)cc(N2CCCC2)c1Oc1ccccc1,Potency,[1],inactive
same,Potency,[2],inactive
same,activity (max response),[3],-0.899%
same,Potency,[4],inactive
CC(C)Nc1cc(C(F)(F)F)cc2nc(NC(=O)c3cccnc3)nn12,Potency,[1],inactive
same,Potency,[2],0.184 µM (active)
same,Potency,[5],1.05 µM (active)
same,Potency,[6],0.743 µM (active)
same,Potency,[13],0.935 µM (active)
same,Potency,[8],2.35 µM (active)
same,Potency,[9],1.32 µM (active)
same,Potency,[10],1.18 µM (active)
same,activity (max response),[3],-12.5%
COc1c(O)cc2c(c1O)[C@@H]1O[C@H](CO)[C@@H](O)[C@H](O)[C@H]1OC2=O,Potency,[1],inactive
same,Potency,[2],inactive
same,Potency,[7],14.8 µM (active)
same,Potency,[13],16.6 µM (active)
same,Potency,[9],20.9 µM (active)
same,Potency,[12],10.5 µM (active)
same,Potency,[10],18.7 µM (active)
CC[N+](C)(CC)CCOC(=O)C1c2ccccc2Oc2ccccc21,Potency,[1],inactive
same,Potency,[2],inactive
same,activity (max response),[3],-11.3%
same,Potency,[4],inactive
Cc1c[nH]c2ccccc12,Potency,[1],inactive
same,Potency,[2],inactive
same,activity (max response),[3],13.2%
CCN(CC)CC1CCCCN1CC(=O)N1c2ccccc2C(=O)Nc2cccnc21 (stereo not given),Potency,[1],inactive
same,Potency,[2],inactive
same,activity (max response),[3],-3.91%
same,Potency,[4],inactive
CCCCOc1ccc(C(=O)Nc2ccc(F)cc2F)cc1,Potency,[1],inactive
same,Potency,[2],inactive
same,Potency,[5],inactive
same,Potency,[6],inactive
same,Potency,[13],inactive
same,Potency,[11],inactive
same,Potency,[8],inactive
same,Potency,[9],inactive
same,Potency,[10],inactive
same,activity (max response),[3],-9.55%
CCN1CCN(Cc2ccc(NC(=O)Nc3ccc(Oc4cc(NC)ncn4)cc3)cc2C(F)(F)F)CC1,Potency,[1],inactive
same,Potency,[2],inactive
same,Potency,[3],3.98 µM (active)
same,Potency,[4],10 µM (active)
CCCCCC(N)=O,Potency,[1],inactive
same,Potency,[2],inactive
same,activity (max response),[3],5.46%
same,Potency,[4],inactive
Cn1c(=O)c2c(ncn2C)n(C)c1=O,Potency,[1],inactive
same,Potency,[2],inactive
same,activity (max response),[3],-5.31% and -10.5%
same,Potency,[4],inactive
C[C@@H](c1ncncc1F)C(O)(Cn1cncn1)c1ccc(F)cc1F (stereo not given in full),Potency,[1],inactive
same,Potency,[2],inactive
same,activity (max response),[3],2.11%
same,Potency,[4],inactive
NCCNCCNCCN,Potency,[1],inactive
same,Potency,[2],inactive
same,activity (max response),[3],13.6%
same,Potency,[4],inactive
CCN(CC)CCNC(=O)c1cc(Cl)c(N)cc1OC,Potency,[1],inactive
same,Potency,[2],inactive
same,activity (max response),[3],-0.158%
same,Potency,[4],inactive
COc1cc2c3cc1Oc1cc(ccc1O)C[C@@H]1c4c(cc(OC)c(O)c4Oc4ccc(cc4)C[C@@H]3N(C)CC2)CC[N+]1(C)C,Potency,[1],inactive
same,Potency,[2],inactive
same,activity (max response),[3],-1.9%
same,Potency,[4],inactive
NC(N)=NC(N)=NCCc1ccccc1,Potency,[1],inactive
same,Potency,[2],11.8 µM (active)
same,activity (max response),[3],-8.99%
same,Potency,[4],inactive
Cc1cccc(C)c1NC(=O)c1cc(S(N)(=O)=O)c(Cl)cc1O,Potency,[1],inactive
same,Potency,[2],inactive
same,activity (max response),[3],10.1%
same,Potency,[4],inactive

# From PubChem BioAssay (NCATS)
